Results as given in PubChem BioAssay (NCATS).
Activity calls are given as the source filed them. Calls follow the shape of the dose curve; as a rule, active = well fitted inhibition curve with a large enough effect; inconclusive = small, poorly fitted or top-dose-only effect; inactive = flat fitted curve, though single readings scatter.

biological target: DNA dC->dU-editing enzyme APOBEC-3G (Homo sapiens) (UniProt Q9HC16); experiment: qHTS for inhibitors of Vif-A3G interactions: Validation (AID 588379); conditions: Vif-A3G protein interaction assay; series mostly up to 46.1 µM; activity change, negative = inhibition: at the top concentration; also: 0% is about no effect
Sequence (Q9HC16 whole entry, looked up): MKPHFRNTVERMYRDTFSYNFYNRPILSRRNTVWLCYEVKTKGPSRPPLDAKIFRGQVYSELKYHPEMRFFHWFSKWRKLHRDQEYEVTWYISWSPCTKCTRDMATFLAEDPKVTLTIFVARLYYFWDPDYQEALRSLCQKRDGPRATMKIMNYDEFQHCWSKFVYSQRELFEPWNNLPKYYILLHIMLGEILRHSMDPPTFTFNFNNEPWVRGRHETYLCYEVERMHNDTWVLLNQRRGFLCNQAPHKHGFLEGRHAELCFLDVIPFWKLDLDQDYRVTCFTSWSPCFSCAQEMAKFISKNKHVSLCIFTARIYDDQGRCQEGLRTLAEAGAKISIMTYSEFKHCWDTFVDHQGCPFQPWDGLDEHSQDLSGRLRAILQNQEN
From the text: The recent discovery and characterization of host restriction factors, which provide a potent defense to invading retroviruses, has provided new targets for antiviral drug development. APOBEC3G (A3G) and APOBEC3F (A3F) are potent cytidine deaminases that block HIV-1 replication; HIV-1 expresses the Vif protein, which counteracts A3G and A3F by binding to them and inducing their proteasomal degradation.
The Vif-A3G and Vif-A3F interactions provide two potential targets for development of small molecules which can interfere with the ability of Vif to degrade A3G or A3F. […] To identify inhibitors that can interfere with Vif mediated degradation of A3G and A3F, we have developed Hela cell lines that stably express A3G or A3F tagged with eYFP at the C-terminal end (A3G-eYFP or A3F-eYFP, respectively) and Vif. In the absence of an inhibitor, Vif induces degradation of A3G-eYFP and A3F-eYFP, and the cells are not fluorescent. In the presence of an inhibitor, it is expected that Vif will be unable to degrade A3G-eYFP and/or A3F-eYFP, resulting in an increase in yellow fluorescence. In this assays Vif A3G was screened against the Molecular Library Small Molecile Repository (MLSMR).
NIH Chemical Genomics Center [NCGC]
NIH Molecular Libraries Probe Centers Network [MLPCN]
Assay Submitter (PI): Vinay Pathak, National Cancer Institute
5 uL of 700 cells/well of A3G-YFP cells are dispensed into black, clear bottom plates. The plates are incubated overnight at 37 deg C. 23 nL of compounds are added by pintool. The plates are incubated overnight at 37 deg C and then read on the TTP Acumen (Ex 488/ Em 500-530).

| SMILES | activity change, negative = inhibition |
| --- | --- |
| Cc1noc(NS(=O)(=O)c2ccc(N)cc2)c1C | -4.62% (inactive) |
| O=S(=O)(c1cccc2cnccc12)N1CCCNCC1 | -0.0448% (inactive) |
| O=C(O)C1CCCN(CCC=C(c2ccccc2)c2ccccc2)C1 (stereo not drawn) | 2.46% (inactive) |
| CCOC(=O)c1ccc(OC(=O)CCCCCN=C(N)N)cc1 | 0.266% (inactive) |
| CC(=O)[C@H]1CC[C@H]2[C@@H]3CCC4=CC(=O)CC[C@]4(C)[C@H]3CC[C@]12C | -2.76% (inactive) |
| CCN1CCCC1CNC(=O)c1cc(S(N)(=O)=O)ccc1OC (stereo not drawn) | 3.98% (inactive) |
| CC[C@H](NC(C)C)[C@H](O)c1ccc(O)c2[nH]c(=O)ccc12 | 2.44% (inactive) |
| CC1=NN(c2ccccc2)C(=O)C1 | -1.48% (inactive) |
| COc1cc2ncnc(Nc3cccc(Cl)c3)c2cc1OC | -0.259% (inactive) |
| COc1cc([C@@H]2c3cc4c(cc3[C@H](O)[C@H]3COC(=O)[C@H]23)OCO4)cc(OC)c1OC | -24% (inactive) |
| O=c1oc2c(O)c(O)cc3c(=O)oc4c(O)c(O)cc1c4c23 | 3% (inactive) |
| NC(=O)c1cccc(N)c1 | -1.97% (inactive) |
| O=C(N[C@H](CO)[C@H](O)c1ccc([N+](=O)[O-])cc1)C(Cl)Cl | -5.12% (inactive) |
